The results in this text go back to PubChem BioAssay.

The target in assay [1] is Nuclear receptor coactivator 3 (Homo sapiens) (UniProt Q9Y6Q9). The assay can be described thus: NCOA3 GAL4-fusion reporter inhibition – cell-based, luminescence, quadruplicate, confirmation (AID 588792).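 Also: 0% = DMSO treated cells and 100% = gossypol at 36 µM.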 The following applies: HEK293 GAL4-SRC3 luciferase reporter, at 3.6 µM, hits give high values. A general note: In a reporter assay the amount or activity of a reporter protein is the signal.

For assay [2], the system named is transactivating tegument protein VP16 (Human herpesvirus 1), Gal4-VP16 luciferase reporter. The assay can be described thus: repression of VP16-driven luciferase reporter – cell-based, luminescence, high throughput, counter-screen for SRC3 inhibitor project (AID 588794; in the data active = inhibition above about 30%). To be noted: mammalian cells, at 3.6 µM, hits give high values.
Assay [3] concerns transactivating tegument protein VP16 (Human herpesvirus 1). Briefly: compounds suppressing VP16-driven luciferase signal – cell-based, luminescence, single concentration, counter-screen for SRC2 inhibitor project (AID 652007; in the data active = inhibition above about 36%). To be noted: cell-based VP16 transactivation luciferase reporter, at 8.9 µM, hits give high values. (The purpose of a counterscreen is to sort out artefacts and off-target activity.)

Assay [4] concerns the target Nuclear receptor coactivator 2 (Homo sapiens) (UniProt Q15596). Briefly: inhibition of GAL4-SRC2 driven luciferase expression – cell-based, luminescence, HEK293, triplicate, confirmation (AID 652008;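 active = mean inhibition above 46.5%, the solvent-only control mean plus 3 SD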;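 also: 0% = DMSO-treated cells and 100% = Gossypol at 36 µM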). The following applies: HEK293 GAL4-SRC2 luciferase reporter, at 8.9 µM, hits give high values.
Assay [5] addresses Nuclear receptor coactivator 1 (Homo sapiens) (UniProt Q15788). Briefly: NCOA1 GAL4-fusion reporter inhibition – cell-based, luminescence, quadruplicate, confirmation (AID 588820;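 active = mean inhibition above 46.68%, the untreated control wells mean plus 3 SD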;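 also: 0% = DMSO wells and 100% = gossypol 36 µM treated wells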). The following applies: HEK293 GAL4-SRC1 luciferase reporter, at 3.6 µM, hits give high values.
Assay [6] can be described thus: repression of VP16-driven luciferase reporter – cell-based, luminescence, high throughput, counter-screen for SRC1 inhibitor project (AID 588824; in the data active = inhibition above about 25%). To be noted: cell-based VP16 transactivation luciferase luminescence; at 3.6 µM; hits give high values.
Assay [7] has as its target Galanin receptor type 2 (Homo sapiens) (UniProt O43603). The assay can be described thus: blockers of human galanin receptor 2 – cell-based, confirmation (AID 866; in the data active = inhibition above about 27%;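 also: cells stimulated with galanin at about its EC80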). The following applies: GALR2-expressing cells, antagonist mode, at 4 µM, hits give high values.
A short description of assay [8]: nonspecific BLA reporter inhibition – CHO NFAT-bla cells, FRET readout, counter-screen for GALR2 antagonist project, confirmation (AID 867;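 active = inhibition above the mean inhibition across tested compounds plus 3 SD, cut at about 27% in these data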;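 also: 0% = 500 nM thapsigargin stimulated wells and 100% = unstimulated BSA only wells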). The following applies: beta-lactamase FRET, thapsigargin-stimulated, at 4.2 µM, hits give high values.
Assay [9] in a line: VP16-driven transactivation reporter suppression – cell-based, luminescence, HEK293, counter-screen for COUP-TFII antagonist project (AID 687007; in the data active = inhibition above about 13%). The following applies: HEK293 Gal4-VP16 luciferase reporter, at 8.5 µM, hits give high values.
In assay [10] the target is COUP transcription factor 2 (Homo sapiens) (UniProt P24468). The assay can be described thus: retest of COUP-TFII reporter suppressors – cell-based, luciferase reporter, HEK293, triplicate, confirmation (AID 687008;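 active = mean inhibition over three repeats above a set limit taken from the earlier primary screen, cut at about 38% in these data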;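 also: 100% = cells given the luciferase reporter alone without the COUP-TF2 vector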). To be noted: HEK293 NGFI-A luciferase reporter, luminescence; at 8.5 µM; hits give high values.

Structures are written as SMILES. A number with no mark means an inactive call. The list shows a part of the results. The source made the active and inactive calls.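 The calls were made as follows, unless noted: active = mean inhibition over 43.08%, the solvent-only control mean plus 3 SD; inactive = the rest.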

Nuclear receptor coactivator 1 (Homo sapiens), sequence (Q15788 whole entry, looked up, the tested form may be a part): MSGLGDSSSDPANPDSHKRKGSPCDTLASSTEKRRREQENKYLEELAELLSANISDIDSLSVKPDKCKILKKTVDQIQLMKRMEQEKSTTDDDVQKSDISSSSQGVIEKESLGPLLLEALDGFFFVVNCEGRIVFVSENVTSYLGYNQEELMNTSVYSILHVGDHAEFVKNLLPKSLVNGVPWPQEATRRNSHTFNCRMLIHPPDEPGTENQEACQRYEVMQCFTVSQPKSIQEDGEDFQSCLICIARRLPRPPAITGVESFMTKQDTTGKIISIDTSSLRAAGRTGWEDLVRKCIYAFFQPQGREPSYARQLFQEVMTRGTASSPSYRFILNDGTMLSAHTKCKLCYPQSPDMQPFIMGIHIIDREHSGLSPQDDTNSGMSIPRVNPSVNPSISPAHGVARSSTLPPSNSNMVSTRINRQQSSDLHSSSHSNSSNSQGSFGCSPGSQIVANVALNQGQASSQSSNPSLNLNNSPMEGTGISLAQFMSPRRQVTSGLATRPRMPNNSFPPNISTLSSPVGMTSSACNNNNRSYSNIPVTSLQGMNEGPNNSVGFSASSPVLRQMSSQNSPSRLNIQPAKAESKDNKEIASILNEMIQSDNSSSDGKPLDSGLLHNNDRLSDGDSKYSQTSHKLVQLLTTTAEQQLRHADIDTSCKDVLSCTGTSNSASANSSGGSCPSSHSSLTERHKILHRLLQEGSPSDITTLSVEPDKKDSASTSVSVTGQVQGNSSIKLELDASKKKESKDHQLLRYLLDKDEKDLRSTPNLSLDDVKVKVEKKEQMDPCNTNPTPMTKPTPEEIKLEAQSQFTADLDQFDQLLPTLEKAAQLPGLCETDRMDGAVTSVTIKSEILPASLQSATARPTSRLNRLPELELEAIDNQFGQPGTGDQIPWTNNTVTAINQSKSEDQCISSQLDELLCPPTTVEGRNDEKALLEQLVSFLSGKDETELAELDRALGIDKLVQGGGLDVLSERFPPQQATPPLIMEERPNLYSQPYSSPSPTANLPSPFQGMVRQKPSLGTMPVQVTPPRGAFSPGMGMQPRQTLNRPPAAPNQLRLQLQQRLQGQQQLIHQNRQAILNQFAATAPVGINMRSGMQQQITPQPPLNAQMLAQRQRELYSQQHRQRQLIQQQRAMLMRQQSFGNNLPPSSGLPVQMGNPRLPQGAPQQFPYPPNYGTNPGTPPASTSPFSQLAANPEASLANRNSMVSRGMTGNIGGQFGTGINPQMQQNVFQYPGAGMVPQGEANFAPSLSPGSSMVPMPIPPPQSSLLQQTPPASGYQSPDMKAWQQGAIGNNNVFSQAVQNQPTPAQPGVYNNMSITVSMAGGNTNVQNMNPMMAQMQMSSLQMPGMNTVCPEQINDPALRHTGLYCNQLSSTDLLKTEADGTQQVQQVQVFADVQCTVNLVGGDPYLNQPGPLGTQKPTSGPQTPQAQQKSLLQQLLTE
Nuclear receptor coactivator 2 (Homo sapiens), sequence (Q15596 whole entry, looked up, the tested form may be a part): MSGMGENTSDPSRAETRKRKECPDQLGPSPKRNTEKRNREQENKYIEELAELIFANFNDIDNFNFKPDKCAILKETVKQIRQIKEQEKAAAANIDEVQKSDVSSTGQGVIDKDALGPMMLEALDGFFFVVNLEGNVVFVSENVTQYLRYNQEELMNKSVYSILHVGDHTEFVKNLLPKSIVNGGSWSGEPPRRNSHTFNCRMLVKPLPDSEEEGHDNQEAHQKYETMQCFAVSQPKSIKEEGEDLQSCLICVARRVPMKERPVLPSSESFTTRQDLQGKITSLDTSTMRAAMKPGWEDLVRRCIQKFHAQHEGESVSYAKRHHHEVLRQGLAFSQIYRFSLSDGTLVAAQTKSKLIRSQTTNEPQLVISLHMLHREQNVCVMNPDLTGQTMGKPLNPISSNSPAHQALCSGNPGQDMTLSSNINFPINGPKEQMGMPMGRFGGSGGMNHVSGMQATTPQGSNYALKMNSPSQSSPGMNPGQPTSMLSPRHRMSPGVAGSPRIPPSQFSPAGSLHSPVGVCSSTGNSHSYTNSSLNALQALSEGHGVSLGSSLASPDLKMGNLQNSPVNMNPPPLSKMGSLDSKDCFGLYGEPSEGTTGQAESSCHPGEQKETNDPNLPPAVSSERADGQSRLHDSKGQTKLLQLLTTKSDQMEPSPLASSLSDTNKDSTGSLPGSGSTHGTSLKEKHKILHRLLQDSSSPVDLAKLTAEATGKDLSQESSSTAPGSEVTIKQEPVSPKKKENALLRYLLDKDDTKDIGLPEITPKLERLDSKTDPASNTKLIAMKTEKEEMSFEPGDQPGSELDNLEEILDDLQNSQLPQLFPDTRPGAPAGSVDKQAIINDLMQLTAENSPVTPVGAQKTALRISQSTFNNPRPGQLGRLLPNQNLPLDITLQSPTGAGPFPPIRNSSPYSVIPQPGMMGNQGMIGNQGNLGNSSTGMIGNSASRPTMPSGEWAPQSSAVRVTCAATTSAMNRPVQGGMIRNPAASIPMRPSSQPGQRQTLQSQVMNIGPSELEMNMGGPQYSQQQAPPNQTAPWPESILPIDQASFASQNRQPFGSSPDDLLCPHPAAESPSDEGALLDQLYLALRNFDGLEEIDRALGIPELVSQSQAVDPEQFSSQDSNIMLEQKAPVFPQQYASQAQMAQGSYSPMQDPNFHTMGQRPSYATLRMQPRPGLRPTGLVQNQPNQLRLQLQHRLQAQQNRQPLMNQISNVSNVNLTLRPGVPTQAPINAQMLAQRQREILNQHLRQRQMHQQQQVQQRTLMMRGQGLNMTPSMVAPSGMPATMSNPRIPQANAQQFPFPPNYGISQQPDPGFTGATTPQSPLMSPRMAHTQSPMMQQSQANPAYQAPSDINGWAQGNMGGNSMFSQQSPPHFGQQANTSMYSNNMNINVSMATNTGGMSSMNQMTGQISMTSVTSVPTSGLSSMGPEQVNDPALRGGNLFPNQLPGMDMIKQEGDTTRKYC
Nuclear receptor coactivator 3 (Homo sapiens), sequence (Q9Y6Q9 whole entry, looked up, the tested form may be a part): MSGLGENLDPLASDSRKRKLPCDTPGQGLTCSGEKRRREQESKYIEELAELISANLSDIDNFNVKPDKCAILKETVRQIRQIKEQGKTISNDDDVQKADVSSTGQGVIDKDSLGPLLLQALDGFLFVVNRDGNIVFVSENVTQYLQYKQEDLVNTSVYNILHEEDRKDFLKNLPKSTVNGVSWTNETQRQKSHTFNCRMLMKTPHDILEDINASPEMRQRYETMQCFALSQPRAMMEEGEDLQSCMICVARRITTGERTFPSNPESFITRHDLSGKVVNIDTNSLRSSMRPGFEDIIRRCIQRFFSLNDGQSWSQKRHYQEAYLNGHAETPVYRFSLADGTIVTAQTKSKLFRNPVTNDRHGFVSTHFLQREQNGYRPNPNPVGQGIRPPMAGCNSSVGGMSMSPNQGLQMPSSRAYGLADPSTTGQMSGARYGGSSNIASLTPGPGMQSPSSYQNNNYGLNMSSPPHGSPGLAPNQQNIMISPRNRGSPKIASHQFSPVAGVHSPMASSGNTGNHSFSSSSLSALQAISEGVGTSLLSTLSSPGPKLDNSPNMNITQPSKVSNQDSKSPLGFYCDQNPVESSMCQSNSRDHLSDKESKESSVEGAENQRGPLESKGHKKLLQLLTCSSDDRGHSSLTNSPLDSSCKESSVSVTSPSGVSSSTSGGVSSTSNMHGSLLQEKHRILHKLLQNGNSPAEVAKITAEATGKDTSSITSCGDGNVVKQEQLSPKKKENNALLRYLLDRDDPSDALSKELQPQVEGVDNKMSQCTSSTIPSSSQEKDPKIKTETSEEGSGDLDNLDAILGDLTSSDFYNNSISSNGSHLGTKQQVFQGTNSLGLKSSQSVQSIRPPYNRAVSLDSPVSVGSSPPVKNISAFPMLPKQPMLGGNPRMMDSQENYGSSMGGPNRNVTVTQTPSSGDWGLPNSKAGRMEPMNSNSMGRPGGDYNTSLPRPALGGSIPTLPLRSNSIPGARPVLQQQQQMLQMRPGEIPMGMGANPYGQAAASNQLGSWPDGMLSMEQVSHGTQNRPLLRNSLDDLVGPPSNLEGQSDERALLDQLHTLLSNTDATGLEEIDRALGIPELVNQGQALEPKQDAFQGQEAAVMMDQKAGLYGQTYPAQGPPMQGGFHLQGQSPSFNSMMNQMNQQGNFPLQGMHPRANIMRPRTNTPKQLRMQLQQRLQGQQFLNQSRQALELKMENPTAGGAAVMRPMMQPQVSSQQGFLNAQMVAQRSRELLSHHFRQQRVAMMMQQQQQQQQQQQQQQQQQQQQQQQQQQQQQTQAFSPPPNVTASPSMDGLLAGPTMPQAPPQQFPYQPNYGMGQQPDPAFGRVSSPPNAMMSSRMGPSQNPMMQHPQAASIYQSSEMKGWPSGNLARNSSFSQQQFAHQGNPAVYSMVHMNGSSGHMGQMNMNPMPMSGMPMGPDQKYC
Galanin receptor type 2 (Homo sapiens), sequence (O43603 whole entry, looked up): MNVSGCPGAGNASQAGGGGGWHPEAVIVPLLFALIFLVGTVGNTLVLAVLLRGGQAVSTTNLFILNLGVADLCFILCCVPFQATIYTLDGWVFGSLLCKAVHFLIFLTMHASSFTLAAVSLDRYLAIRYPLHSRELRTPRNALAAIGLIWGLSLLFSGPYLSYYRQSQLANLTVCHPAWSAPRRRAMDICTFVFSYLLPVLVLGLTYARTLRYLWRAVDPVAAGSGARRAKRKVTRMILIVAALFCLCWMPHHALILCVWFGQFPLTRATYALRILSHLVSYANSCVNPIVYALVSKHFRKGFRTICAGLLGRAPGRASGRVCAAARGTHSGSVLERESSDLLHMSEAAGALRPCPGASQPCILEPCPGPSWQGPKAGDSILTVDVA
COUP transcription factor 2 (Homo sapiens), sequence (P24468 whole entry, looked up): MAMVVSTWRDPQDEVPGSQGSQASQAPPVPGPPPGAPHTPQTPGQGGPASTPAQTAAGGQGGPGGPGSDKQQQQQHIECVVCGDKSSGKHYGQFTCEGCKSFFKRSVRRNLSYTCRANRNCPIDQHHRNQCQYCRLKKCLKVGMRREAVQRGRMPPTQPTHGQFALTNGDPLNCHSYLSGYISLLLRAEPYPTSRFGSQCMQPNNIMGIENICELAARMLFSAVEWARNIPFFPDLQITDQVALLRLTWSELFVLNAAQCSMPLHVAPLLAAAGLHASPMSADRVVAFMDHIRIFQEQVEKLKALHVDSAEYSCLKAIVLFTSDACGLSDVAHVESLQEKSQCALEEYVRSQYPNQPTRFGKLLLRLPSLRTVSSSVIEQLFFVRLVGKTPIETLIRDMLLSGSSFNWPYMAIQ

As usually defined, the inhibition is the drop in the measured response relative to a control, in per cent. Consider `Cc1cc2nccc(-c3ccncc3)n2n1`, for which the inhibition in assay [1] is 38.2%; in assay [2], 22.4%; in assay [3], 3.85%; in assay [4] it was 33.4%.

With `C=C(C(=O)c1ccccc1)C(C)C(=C)C(=O)c1ccccc1`, the inhibition is 44.4% (active) in assay [1], 33.4% (active) in [2], 53.9% (active) in assay [3] and 51.8% (active) in assay [4].

As for `Cc1ccc(C2=NN(C(=O)CCl)C(c3ccco3)C2)o1` (configuration not stated), the inhibition was 38.2% in assay [1], 7.74% in assay [2], 15.3% in assay [3] and 51.2% (active) in assay [4].

On to `Cc1nc([N+](=O)[O-])c(Sc2nc3ccccc3n2C)n1Cc1ccccc1`, for which the inhibition in assay [1] is 30.1%; in assay [2], 13.4%; in [3], 31.9%; in assay [4], 46.5%.

In the case of `CC1CCN(c2ccc(-c3cccs3)nn2)CC1`, the inhibition in assay [1] was 22.9%; in assay [2], 9.04%; in [3], 34.7%; in [4], 47.3% (active).

In the case of `COc1cccc(F)c1C(C[N+](=O)[O-])c1c(N)n(C)c(=O)n(C)c1=O` (configuration not stated), the inhibition in assay [1] is 42.5%; in assay [2], 24.4%; in [3] it was 14.7%; in assay [4], 28.2%.

On to `Nc1ccc(-c2nc3ccc(C(=O)O)cc3s2)cc1`, for which the inhibition in [1] was -24%; in assay [2], -26.4%; in [3] it was 40.2% (active); in assay [4], 60.6% (active).

Turning to `O=C(O)c1ccc(N/N=C/c2ccc3c(c2)OCO3)cc1`, the inhibition is -1.59% in assay [1], -12.1% in assay [2], -0.58% in assay [3] and 51.3% (active) in [4].

Regarding `O=C(C1=C(c2ccccc2)C(=O)c2ccccc2C1=O)c1ccccc1`, the inhibition in assay [1] was 93.3% (active); in assay [2] it was 90.4% (active); in assay [3], 63.8% (active); in [4], 66.4% (active).

On to `Cc1ccc(C(=O)NNC(=O)CCCN2C(=O)/C(=C/c3ccccc3Cl)SC2=S)cc1`, for which the inhibition in [1] is 20.4%; in assay [2], 21.8%; in assay [3] it was 53.4% (active); in [4] it was 60.2% (active).

`CCOc1ccc(CC(=O)Nc2ccc(NC(=O)c3ccco3)cc2)cc1OCC`: the inhibition in [1] is 64% (active); in assay [2] it was -14.3%; in [3] it was 7.03%; in [4], 41.9%.

For the compound `Cc1cc(OC(C)C(=O)Nc2ccncc2)ccc1Cl` (configuration not stated), the inhibition is -0.51% in [5] and 7.56% in assay [6].

For `COc1ccccc1CCNC(=O)CCn1c(=O)c2cccn2c2ccc(F)cc21`, the results for the inhibition in [5] and in assay [6] were -9.66% and -15.2%, respectively.

As for `NS(=O)(=O)c1ccc(N=Nc2c(O)ccc3ccccc23)cc1`, the inhibition in assay [5] was 7.96%; in assay [6], 4.7%.

Consider `Cc1nn(Cc2cccc(F)c2)c(C)c1NC(=O)c1ccc(COc2ccccc2Cl)cc1`, for which the inhibition is 31.2% in [5] and 46.7% (active) in assay [6].

In the case of `COc1cc(/C=C/C(=O)c2ccc3c(c2)OCCO3)cc(Br)c1OCC(=O)N(C)C`, the inhibition is 76.6% (active) in assay [1], 62.6% (active) in assay [2], 30.9% in assay [3] and 50.3% (active) in assay [4].

Take `O=C(NC1CCCC1)C1CCN(C(=O)c2cccc(Cl)c2)CC1`: the figures for the inhibition in assay [5] and in assay [6] were -22.6% and -3.66%, respectively.

As for `O=C(O)CCCCCN1C(=O)CSC1=S`, the inhibition in assay [1] was -1.77%; in assay [2], 2.06%; in assay [3], -0.37%; in [4], 7.01%.

Consider `CCC1(c2ccccc2)NC(=O)N(CC(=O)Nc2ccccc2C(=O)NC2CCCC2)C1=O` (configuration not stated), for which the inhibition in [5] is -5.15%; in [6], -0.59%.

As for `Cc1nnnn1/C(=C\c1ccccc1)C(=O)OCC(=O)N1CC2(C)CC1CC(C)(C)C2` (configuration not stated), the inhibition is 39% (active) in assay [7], 16.1% in assay [8], 22.4% in assay [1] and 44% (active) in assay [2].

For `COc1ccc(Cc2nnc(N/N=C/c3ccc(O)cc3)[nH]c2=O)cc1OC`, the inhibition is 84.4% (active) in [1], 81% (active) in [2], 33.1% in assay [3] and 50.5% (active) in [4].

With `Cc1ccc(C)c(N2CCN(C(=O)CCCCCn3c(=S)[nH]c4ccc(N5CCOCC5)cc4c3=O)CC2)c1`, the inhibition is 60.6% (active) in assay [1]; 73.1% (active) in assay [2]; 69.7% (active) in [3]; 60.8% (active) in [4]; 15% (active) in assay [9]; 90% (active) in assay [10].

For `COc1ccc(NC(=O)/C(Cl)=C(/Cl)S(=O)(=O)Cc2ccccc2)cn1`, the inhibition was -15.3% in [1], 8.74% in assay [2], 80.4% (active) in assay [3] and 72.4% (active) in assay [4].

Regarding `CC(C)C[C@H]1CNC(=S)N1C[C@H]1CCCN1C[C@H](CC(C)C)N1C[C@H](CC(C)C)N(CCc2ccccc2)C1=S`, the inhibition in assay [5] is -1.01%; in assay [6], 1.5%.

Regarding `N#Cc1ccc(Oc2ccc(C(F)(F)F)cc2NC(=O)c2ccc(F)cc2)cc1`, the inhibition is 6.71% in assay [5] and 1.11% in assay [6].

For `Cc1ccc(C(=O)NCCn2cc(SCC(=O)Nc3cc(C)on3)c3ccccc32)cc1`, the inhibition in assay [5] was 0.49%; in assay [6], -11.3%.

Consider `CC(C)N(CC(=O)Nc1ccc(Cl)cc1C(F)(F)F)C(=O)CCl`, for which the inhibition in [1] was 44% (active); in [2], 35.6% (active); in assay [3], 25.9%; in assay [4], 59.2% (active).

In the case of `O=C(Nc1ccc(OCC(=O)N2CCOCC2)cc1)c1cncc(Br)c1`, the inhibition in assay [1] was 29.6%; in assay [2] it was 23%; in assay [3], 3.8%; in [4], 26.1%.

For `COc1ccc(CCC(=O)Nc2ccc(Cl)c(S(=O)(=O)N3CCCC3)c2)cc1`, the results for the inhibition in assay [5] and in assay [6] were 12.1% and 27.8% (active), respectively.

`Cc1ccc2nc(NC(=O)CSCC(=O)OCC(=O)c3ccc(Br)cc3)sc2c1`: the inhibition in assay [1] was 36.5%; in [2] it was 40.5% (active); in [3], 77.8% (active); in assay [4], 89.2% (active).
